Assay outcomes (PubChem)
Y pestis TopoI: Yersinia pestis topoisomerase I inhibitors, primary screen, biochemical, cleavage product accumulation, plate reader, single point | DNA topoisomerase I (Yersinia pestis CO92) | Y. pestis Topo-I cleavage product accumulation | activity, % at 10 µM | actives 0.064% (n = 360,000); in the data active = activity above about 50%, passing the limit was not always enough
SSB-PriA inh: inhibitors of Klebsiella pneumoniae PriA binding to SSB C-terminal tail, primary screen, biochemical, AlphaScreen. inhibition, % at 33 µM. AlphaScreen SSBct-PriA binding, biotinylated peptide. PriA–SSB C-terminal tail interaction (Klebsiella pneumoniae). AID 1272365, 2023. actives 0.6% (n = 430,000); in the data active = inhibition mostly above about 37%, no sharp cut-off; inactive = mostly below about 20%;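 note: plate controls were negative control peptide for no effect and reference peptide for full effect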
MazF activator: activators of E. coli MazEF toxin-antitoxin RNase, primary screen, biochemical, fluorescence, uHTS. Endoribonuclease toxin MazF (Escherichia coli (strain K12)), P0AE70. FAM/BHQ RNA-DNA oligo cleavage fluorescence, 5 h. activation, % at 20 µM. actives 0.32% (n = 350,000). AID 504720, 2011; in the data active = activation above about 50%
Target sequence (P0AE70 whole entry, looked up): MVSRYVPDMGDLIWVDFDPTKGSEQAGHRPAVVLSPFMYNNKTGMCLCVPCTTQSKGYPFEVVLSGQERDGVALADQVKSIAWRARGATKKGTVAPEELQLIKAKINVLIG
SARS 3CLpro inh: SARS-CoV 3CLpro protease inhibitors, primary screen, biochemical, quenched FRET. Replicase polyprotein 1ab (Severe acute respiratory syndrome coronavirus), P0C6X7. actives 0.14% (n = 290,000). recombinant SARS-CoV 3CLpro, quenched FRET peptide cleavage. AID 1706, 2009. inhibition, % at 6 µM; in the data active = inhibition above about 12%
Starred values were filed as active, the others as inactive; nt = not tested or not shown; + = active, no number; ! = a repeat was not active. A selection: hits, their analogues and other compounds. The true share with any hit is near 0.9%.

SMILES	Y pestis TopoI	SSB-PriA inh	MazF activator	SARS 3CLpro inh
COC(=O)c1c(NC(=O)CC2Nc3cc(C)c(C)cc3NC2=O)sc(C)c1C (configuration not stated)	0	6	-21	-3
O=C(Cn1cnc2ccccc21)Nc1ccccc1Cc1nc(-c2cccnc2)no1	nt	-17	nt	nt
CO[C@@](C)(CNC(=O)c1cccc(C#N)c1)c1cccc(Cl)c1	nt	-15	nt	nt
COC(=O)c1ccc(NC(=O)CN2CC(=O)Oc3ccccc32)cc1	nt	45*	nt	nt
NCCc1nc(-c2ccccn2)n[nH]1	nt	93*	nt	nt
Cc1cc(NC(=O)c2ccno2)n(-c2nc3c(F)cccc3s2)n1	nt	-12	nt	nt
COc1cc2c(C#N)c(N3CCCC3)nc(N)c2c(N)n1	2	13	90*!	-5
COc1ccc2cc3c(N)c(C(=O)NCc4ccco4)sc3nc2c1	-20	-2	67*	1
Cc1cc(O)c2c(c1)C(=O)C13C(=C2O)C(=O)[C@H]2[C@@H](O)[C@@H]1[C@H]1[C@H](O)[C@@H]3C(=O)C3=C(O)c4c(O)cc(C)cc4C(=O)C312 (some centres not stated)	403*	-3	-10	nt
O=C1CC(N2CCN(C/C=C/c3ccccc3)CC2)C(=O)N1CCc1ccccc1 (configuration not stated)	21	-8	-3	2
CCSc1ccc(C(=O)Nc2nccs2)cc1	nt	64*	nt	nt
COc1cc(/C=C2/C(=N)N3OC(C)=CC3=NC2=O)ccc1OCCOc1ccc(C)cc1	6	-15	91*	1
COc1ccc(OC)c2sc(N(CCCn3ccnc3)C(=O)COc3ccccc3)nc12	nt	73*	nt	nt
Cc1cc(C)c2c(c1)c(-c1ccccc1)c(-c1ccccc1)n2C[C@@H](O)CNC1CCCC1	nt	45*	nt	nt
Cc1cccc(NC(=S)Nc2cccc3ccccc23)c1	8	33	4	6
Cc1ccc(C(=O)NCc2nc3ccccc3[nH]2)cc1	nt	-3	nt	nt
CCn1cc(NC(=O)N2CCN(c3cccc(Cl)c3)CC2)c2ccccc21	nt	31*	nt	nt
CC(CC(=O)Nc1ccc(C)c(Cl)c1)=NNC(=O)Cc1ccccc1	nt	-8	nt	nt
CCCCC(Sc1ccc2nnc(-c3ccc(OC)c(OC)c3)n2n1)C(=O)O (configuration not stated)	nt	-9	nt	nt
O=C(O)c1cc(Br)ccn1	0	100*	1	-1
Cc1c(C)c2cccnc2c2ncccc12	25	99*	4	nt
O=C(Cc1csc(NC(=O)c2ccc(Cl)cc2)n1)NCCc1c[nH]c2ccccc12	nt	29	nt	nt
Cc1ccc(CSC2=Nc3ccccc3C3=NC(=O)CN23)cc1	157*	-13	-6	1
CCOc1ccc2nc(NC(=O)[C@@H]3CSc4nc(C(C)(C)C)cc(=O)n4C3)sc2c1	nt	-13	nt	nt
C=CCn1c(SCC(=O)Nc2nc(-c3ccccc3)ns2)nc2scc(-c3ccc(C)o3)c2c1=O	nt	-3	nt	nt
SMILES	Y pestis TopoI	SSB-PriA inh	MazF activator	SARS 3CLpro inh
COCCN(Cc1ccoc1)S(=O)(=O)c1cccs1	nt	-15	nt	nt
COc1cc(NC(=O)COc2ccc(C(C)C)c(C)c2)c(OC)cc1Cl	nt	-16	nt	nt
O=c1[nH]c(O)c(/C=C2\C=Nc3ccc(OCc4ccccc4)cc32)c(=O)[nH]1	15	nt	847*	-1
OCCC1CN(Cc2cccn2-c2ccccn2)CCN1C1CCCC1 (configuration not stated)	-9	0	15	-3
CCN1CCN(Cc2ccc(NC(=O)c3ccc(C)c(NC(=O)c4cncc(-c5cccs5)c4)c3)cc2C(F)(F)F)CC1	-17	47*	-66	nt
O=c1[nH]c(O)c(C=C2C=Nc3ccccc32)c(=O)[nH]1	nt	0	nt	nt
O=C(c1csc2nc(-c3ccc(F)cc3)cn12)N1CCN(c2ccccc2Cl)CC1	nt	-30	nt	nt
Clc1cccc(N/N=C(\Cc2nc3ccccc3[nH]2)c2ccccc2)c1	-30	nt	72*	3
Cc1ccccc1CN(C)CC(=O)Nc1ccccc1Oc1ccccc1	-1	-13	5	-3
Fc1ccc(C2=CC(c3ccco3)n3ncnc3N2)cc1 (configuration not stated)	-3	-20	13	-1
C[C@@H](C(=O)Nc1nc(-c2ccccn2)cs1)N1C(=O)C2CCCCC2C1=O (some centres not stated)	-11	81*	-5	5
CCOC(=O)c1cc2sccc2n1CC(=O)Nc1ccc(OC)cc1OC	13	-7	4	0
COc1ccc2c(c1)c(/C=N/Nc1nc3ccccc3[nH]1)c(C)n2C	-28	+	-11	-10
CC(C)(C)c1ccc(OCCn2cnc(Cl)c2Cl)cc1	nt	98*	nt	nt
O=C(C1=NN[C@@H]2C(=O)N(c3cccc(F)c3)C(=O)[C@H]12)c1ccc2ccccc2n1	-2	7	73*	0
CCN1CCCc2cc(CCNC(=O)c3ccccc3C(F)(F)F)ccc21	nt	59*	nt	nt
Cc1noc(C)c1CCC(=O)N1CCSC(c2ccco2)CC1 (configuration not stated)	nt	0	nt	nt
O=C(NCc1cccnc1-c1cccs1)c1ccno1	nt	-11	nt	nt
CCCCN(c1nc2ccccc2nc1Cl)S(=O)(=O)c1ccc(C)cc1	55*	-13	-19	1
O=C(Cn1c(-c2ccccn2)nc2ccccc21)N1CCOCC1	nt	-11	nt	nt
N#CC1=C(N)Oc2cc(N)ccc2C1c1cccc(F)c1 (configuration not stated)	1	6	9	7
CC1Oc2ccccc2N(CC(=O)Nc2nc(-c3ccccn3)cs2)C1=O (configuration not stated)	nt	58*	nt	nt
O=C(CSc1ccc(-c2ccccn2)nn1)Nc1cccc([N+](=O)[O-])c1	nt	48*	nt	nt
Cc1cc(N2CCN(C(=O)Nc3ccc(F)c(Cl)c3)CC2)ncn1	nt	-3	nt	nt
Cc1ccc2c(c1)c1nc3ccccc3nc1n2C	1	-17	222*	-2
CC1(C)CC(=NNC(=S)Nc2ccccc2F)c2cc(O)ccc2O1	nt	45*	nt	nt
CN(c1ccc(F)cc1)S(=O)(=O)c1ccsc1-c1nc(-c2cccnc2)no1	nt	-1	nt	nt
COc1ccccc1N1CCN(CCNC(=O)C2CCCCC2)CC1	nt	1	nt	nt
CN(C)c1ccc(-c2nc3ccccc3n2CCOc2ccccc2)cc1	nt	29*	nt	nt
Oc1ccc(CNc2cc(Cl)cc(Cl)c2)c2cccnc12	nt	67*	nt	nt
